Assay [1] concerns the target Glutathione peroxidase 1 (Homo sapiens) (UniProt P07203). The assay can be described thus: Primary qHTS Assay for Inhibitors of Recombinant Selenoprotein Glutathione Peroxidase 1 (GPX1) (AID 1845191). Also: nearly all actives have a fitted effect of over 65% in size. The note with it: recombinant GPX1, GR-coupled NADPH fluorescence, 15 min; series mostly up to 48.8 µM. In outline:
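GPX1 10 nM, GR 100 nM, GSH 1 mM, NADPH 0.5 mM, CHP 0.5 mM (final). 30-min cpd preincubation, RT. Ex340/Em450 read t=0, t=15 min.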
(In general: qHTS replaces the single test concentration by a dilution series.)

Assay [2] is described as follows: NCATS anti-infectives library activity on HEK293 viability as a counter-qHTS vs the C. elegans viability qHTS (AID 1745854).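 Also: HEK293 cells exposed to compounds for 24 hr before the viability read; % is scaled to controls: 0 for no effect and ±100 for the full control effect.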 The conditions noted are these: HEK293 viability counter-screen; series mostly up to 41.8 µM. The method, boiled down:
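Compound titrations (final up to 41.7 uM) were incubated with HEK293 cells for 24 hr at 37C under 5% CO2. Viable cells were quantified with CellTiter-Glo after 10 min at ambient temperature.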

In assay [3] the target is Phospholipid hydroperoxide glutathione peroxidase GPX4 (Homo sapiens) (UniProt P36969). Nature of the assay: Primary qHTS Assay for Inhibitors of Recombinant Selenoprotein Glutathione Peroxidase 4 (GPX4) (AID 1845192). Also: nearly all actives have a fitted effect of over 65% in size. Also: potency is read from the fitted curve at half-maximal effect. As to activity change, negative = inhibition: % is scaled to controls: 0 for no effect and ±100 for the full control effect. The conditions noted are these: recombinant GPX4, GR-coupled NADPH fluorescence, 15 min; series mostly up to 50 µM. The method, boiled down:
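qHTS, GR-coupled: GPX4 200 nM + cpd 30 min RT → GSH 1 mM, NADPH 0.5 mM, GR 100 nM → CHP 0.5 mM start; fluor 340/450 at t0 and t15 min; no-enzyme wells as control.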

Assay [4] deals with Luciferin 4-monooxygenase (Photinus pyralis) (UniProt P08659). Nature of the assay: Primary firefly luciferase (FLuc) qHTS assay for identification of artifact compounds. (AID 1845220). Also: nearly all actives have a fitted effect of over 60% in size. Also: potency is read from the fitted curve at half-maximal effect.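 As to activity change, negative = inhibition: plate controls were DMSO vehicle for no effect and no enzyme for full effect.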 The note with it: purified firefly luciferase, luminescence, 5 min; series mostly up to 54.1 µM. In outline:
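qHTS, 15 min compound preincubation with substrate (10 uM luciferin, 10 uM ATP) at RT, then 10 nM FLuc; 5 min; luminescence; % inhibition vs no-enzyme/DMSO controls, 4-parameter Hill fit.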

Assay [5] can be described thus: Viability counterscreen for antagonist of constitutive androstane receptor (CAR) against the NCATS DSHEA and TCM libraries (AID 1794837).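 Also: compound exposure lasted 24 h before viability reading; 0% is about no effect.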 The conditions noted are these: CAR reporter cell line viability counterscreen, qHTS; series mostly up to 40 µM. In outline: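 HepG2-CYP2B6-hCAR cells, 2,500/well, were exposed 24 hr at 37C to substances together with 48 uM CITCO (final). Viability was read as CellTiter-Fluor fluorescence (Ex/Em 405/540 nm) after 1 hr.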
(In general: A counterscreen serves to expose hits that act by an unwanted route or on another target.)

In assay [6] the target is Nuclear receptor subfamily 1 group I member 3 (Homo sapiens) (UniProt Q14994). Nature of the assay: Primary qHTS for agonist of constitutive androstane receptor (CAR) against the NCATS DSHEA and TCM libraries (AID 1794839).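 Also: HepG2 cells expressing human CAR with a CYP2B6 reporter plus PK11195 antagonist; 0% is about no effect.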 The conditions noted are these: CAR agonist reporter cells, qHTS luminescence, CAR antagonist co-added at 0.75 µM; series mostly up to 40 µM. In outline: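 HepG2-CYP2B6-hCAR cells, 2,500/well, attached 5 h, then dosed with 0.75 µM PK11195 (final) for 24 h at 37 °C. Luciferase luminescence read (ONE-Glo); CellTiter-Fluor viability (Ex/Em 405/540 nm) in same wells; CITCO positive control.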

Assay [7] in a line: HepG2 viability counterscreen (readout 2: ATP content) against the NCATS DSHEA and TCM libraries (AID 1794840). Also: 0% is about no effect. The note with it: ATP content luminescence; series mostly up to 27.3 µM. In outline:
(§1)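 HepG2 cells, 1,000/well, attached ~4 h, then exposed ~24 h at 37C to substances. Protease activity read by fluorescence of 25 uM GF-AFC (Ex/Em 380/510 nm) after 30 min; ATP then by CellTiter-Glo luminescence.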

The nature of assay [8]: HepG2 viability counterscreen (readout 1: protease activity) against the NCATS DSHEA and TCM libraries (AID 1794841).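 Also: cells exposed to compounds for about 24 h before the protease read; 0% is about no effect.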 The note with it: qHTS concentration series; series mostly up to 27.3 µM. The method, boiled down: as §1
Assay [9] deals with Catechol O-methyltransferase (Homo sapiens) (UniProt P21964). The assay can be described thus: Confirmatory Screen for Target Class Profiling of Small Molecule Inhibitors of Methyltransferases (AID 1745852). As to activity change, negative = inhibition: % is scaled to controls: 0 for no effect and ±100 for the full control effect. The conditions noted are these: MTase-Glo luminescence, SAH detection, recombinant enzyme; measured here: COMT max response; stronger effect = lower value.
In assay [10] the target is Guanidinoacetate N-methyltransferase (Homo sapiens) (UniProt Q14353). Described as above. The conditions noted are these: MTase-Glo luminescence, SAH detection, recombinant enzyme; activity change, negative = inhibition: at 57.3 µM (top of the series) unless noted; series mostly up to 57.3 µM.
In assay [11] the target is Nicotinamide N-methyltransferase (Homo sapiens) (UniProt P40261). The assay is described as above. The conditions noted are these: MTase-Glo luminescence, SAH detection, recombinant enzyme; measured here: NNMT max response; stronger effect = lower value.
Assay [12] concerns the target Phenylethanolamine N-methyltransferase (Homo sapiens) (UniProt P11086). The assay is described as above. The conditions noted are these: MTase-Glo luminescence, SAH detection, recombinant enzyme; measured here: PNMT max response; stronger effect = lower value.
The nature of assay [13]: Viability counterscreen for agonist of constitutive androstane receptor (CAR) against the NCATS DSHEA and TCM libraries (AID 1794838). Also: 0% is about no effect. The note with it: HepG2 cell viability counterscreen, CAR agonist assay, co-treated with 0.75 µM CAR antagonist; series mostly up to 40 µM. In outline:
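HepG2-CYP2B6-hCAR cells (2,500/well) treated 24 h at 37C with compounds plus 0.75 uM PK11195; viability read by CellTiter-Fluor fluorescence, Ex/Em 405/540 nm.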

The target of assay [14] is Metallo-beta-lactamase type 2 (Klebsiella pneumoniae) (UniProt C7C422). Nature of the assay: qHTS to identify inhibitors of the New Delhi Metallo-beta-lactamase (NDM): assay validation screen against the NCATS LOPAC Collection (AID 1794843).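 Also: nitrocefin turnover by NDM-1 measured as 485 nm absorbance at plateau; % is scaled to controls: 0 for no effect and ±100 for the full control effect.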 The conditions noted are these: NDM-1 enzyme, nitrocefin hydrolysis, absorbance 485 nm; series mostly up to 38.4 µM. In outline:
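Nitrocefin hydrolysis (50 uM substrate stock) by NDM-1, 2 nM final, was followed by 485 nm absorbance after compound preincubation; buffer was 50 mM HEPES pH 7.0, 1 uM ZnSO4, 0.01% Tween20.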

The text below walks through data of PubChem BioAssay (NCATS).

Several values for one entry are separate records, joined by “and”; a condition that tells them apart may be missing. Identical values can stand only once. Inconclusive results are not listed. Some structures have more than one record in an assay (separate samples or runs), and their calls can disagree. Activity calls are given as the source filed them. Calls follow the shape of the dose curve; as a rule, active = well fitted curve in the direction sought with a large enough effect; inconclusive = small, poorly fitted or top-dose-only effect, or another doubt; inactive = no such curve, though single readings can be large; an effect the other way counts as inactive or inconclusive.

Nicotinamide N-methyltransferase (Homo sapiens), sequence (P40261 whole entry, looked up): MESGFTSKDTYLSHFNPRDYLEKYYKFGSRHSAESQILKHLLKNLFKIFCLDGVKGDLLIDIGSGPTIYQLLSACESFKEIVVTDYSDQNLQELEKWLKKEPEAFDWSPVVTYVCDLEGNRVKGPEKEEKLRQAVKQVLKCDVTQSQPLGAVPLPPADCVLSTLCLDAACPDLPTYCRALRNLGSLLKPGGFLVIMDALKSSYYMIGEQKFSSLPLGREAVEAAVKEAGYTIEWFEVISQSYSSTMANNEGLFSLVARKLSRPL
Glutathione peroxidase 1 (Homo sapiens), sequence (P07203 whole entry, looked up): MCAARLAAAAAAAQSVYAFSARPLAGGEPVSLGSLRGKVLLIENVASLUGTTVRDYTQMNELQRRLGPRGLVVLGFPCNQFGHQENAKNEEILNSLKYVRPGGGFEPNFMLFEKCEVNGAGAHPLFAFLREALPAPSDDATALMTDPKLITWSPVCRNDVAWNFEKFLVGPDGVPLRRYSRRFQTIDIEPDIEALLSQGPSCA
Phenylethanolamine N-methyltransferase (Homo sapiens), sequence (P11086 whole entry, looked up): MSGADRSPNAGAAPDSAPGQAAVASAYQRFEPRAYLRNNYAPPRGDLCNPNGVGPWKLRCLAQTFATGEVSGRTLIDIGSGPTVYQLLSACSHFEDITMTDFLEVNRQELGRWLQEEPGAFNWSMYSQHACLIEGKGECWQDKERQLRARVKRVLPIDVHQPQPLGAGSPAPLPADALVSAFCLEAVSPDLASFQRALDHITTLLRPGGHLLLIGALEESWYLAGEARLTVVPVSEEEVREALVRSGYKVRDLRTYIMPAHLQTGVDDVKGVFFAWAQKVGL
Catechol O-methyltransferase (Homo sapiens), sequence (P21964 whole entry, looked up): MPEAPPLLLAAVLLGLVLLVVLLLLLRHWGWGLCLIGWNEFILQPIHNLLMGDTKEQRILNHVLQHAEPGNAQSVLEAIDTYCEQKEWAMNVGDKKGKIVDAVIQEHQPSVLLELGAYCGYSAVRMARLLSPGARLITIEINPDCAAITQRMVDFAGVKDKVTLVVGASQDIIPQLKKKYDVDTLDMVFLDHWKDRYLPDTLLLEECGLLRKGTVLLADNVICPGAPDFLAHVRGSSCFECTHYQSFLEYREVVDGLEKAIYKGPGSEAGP
Phospholipid hydroperoxide glutathione peroxidase GPX4 (Homo sapiens), sequence (P36969 whole entry, looked up): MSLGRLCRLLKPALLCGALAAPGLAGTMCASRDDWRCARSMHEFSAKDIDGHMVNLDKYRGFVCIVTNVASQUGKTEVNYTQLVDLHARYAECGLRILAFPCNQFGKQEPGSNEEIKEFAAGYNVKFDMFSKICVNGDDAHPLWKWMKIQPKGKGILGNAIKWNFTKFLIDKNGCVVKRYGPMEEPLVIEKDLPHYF
Nuclear receptor subfamily 1 group I member 3 (Homo sapiens), sequence (Q14994 whole entry, looked up): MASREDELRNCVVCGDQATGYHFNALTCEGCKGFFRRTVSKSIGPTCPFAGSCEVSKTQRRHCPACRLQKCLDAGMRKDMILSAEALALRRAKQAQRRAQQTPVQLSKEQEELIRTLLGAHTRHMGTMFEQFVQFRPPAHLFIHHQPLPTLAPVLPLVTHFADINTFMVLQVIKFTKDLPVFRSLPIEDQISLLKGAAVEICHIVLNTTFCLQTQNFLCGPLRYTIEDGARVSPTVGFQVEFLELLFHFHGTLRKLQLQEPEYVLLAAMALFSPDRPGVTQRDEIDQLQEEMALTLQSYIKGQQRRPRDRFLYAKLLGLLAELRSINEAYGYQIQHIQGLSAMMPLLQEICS
Metallo-beta-lactamase type 2 (Klebsiella pneumoniae), sequence (C7C422 whole entry, looked up): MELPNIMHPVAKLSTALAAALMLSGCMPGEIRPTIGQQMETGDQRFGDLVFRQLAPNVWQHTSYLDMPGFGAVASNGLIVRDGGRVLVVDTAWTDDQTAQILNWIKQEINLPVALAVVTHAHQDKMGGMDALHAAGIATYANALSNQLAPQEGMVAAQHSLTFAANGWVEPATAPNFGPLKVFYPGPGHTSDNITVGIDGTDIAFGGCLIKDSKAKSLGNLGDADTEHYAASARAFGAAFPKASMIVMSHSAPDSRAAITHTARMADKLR

For the compound `CC[C@@H](C(=O)O)[C@@H]1O[C@@H]([C@@H](C)[C@H](O)[C@H](C)C(=O)[C@H](CC)[C@H]2O[C@]3(C=C[C@@H](O)[C@]4(CC[C@@](C)([C@H]5CC[C@](O)(CC)[C@H](C)O5)O4)O3)[C@H](C)C[C@@H]2C)[C@@H](C)C[C@@H]1C`, the Potency result in assay [1] is “inactive”.
In the case of `Cc1c(-c2ccnn2C)cc(C(=O)NCc2ccc(S(C)(=O)=O)cn2)c(=O)n1-c1cccc(C(F)(F)F)c1`, in assay [2], the outcome is “inactive”. Besides, the Potency entry in assay [1] and in assay [4] was “inactive” in each case. The Potency result in assay [3] is “inactive and 12.8 µM (active)”.
Regarding `CCCCCCCC(=O)O`, the outcome in assay [5], in assay [6], in assay [7] and in assay [8] was “inactive” in each case. In addition, the Potency entry in [1] and in assay [3] was “inactive” each time.
In the case of `C[C@H](CCC(=O)O)[C@H]1CC[C@H]2[C@@H]3[C@H](O)C[C@@H]4C[C@H](O)CC[C@]4(C)[C@H]3CC[C@]12C`, in [1], the Potency entry was “inactive”.
Regarding `CC1=CCC(C(C)(C)O)CC1` (configuration not stated), the outcome in assay [7] and in assay [8] was “inactive” each time. The Potency entry in assay [1] and in assay [3] was “inactive” in each case.
Regarding `CCOC(=O)O[C@]1(C(=O)COC(=O)CC)CC[C@H]2[C@@H]3CCC4=CC(=O)C=C[C@]4(C)[C@H]3[C@@H](O)C[C@@]21C`, the Potency entry in [1] was “inactive”.
`COc1cc(/C=C/c2cc(O)cc(O[C@@H]3O[C@H](CO)[C@@H](O)[C@H](O)[C@H]3O)c2)ccc1O`: the activity is -45% in assay [9], -2.24% in assay [11] and 1.65% in [12]. Further, in assay [10], the activity change, negative = inhibition turned out to be 0.569% [at 29.8 µM]. For the same compound, the Potency result in assay [1], in assay [3] and in assay [4] was “inactive” each time.
For the compound `CC(C)(O)C1CC=C(C(=O)OCC2OC(Oc3c(O)cc(C(=O)O)cc3O)C(O)C(O)C2O)CC1` (configuration not stated), the figures for the activity in assay [9], in assay [11] and in [12] were -71.8%, -2.85% and -2.18%, respectively. In addition, the activity change, negative = inhibition in assay [10] is -3.66% [at 29.8 µM]. Besides, the Potency entry in assay [1], in assay [3] and in [4] was “inactive” throughout.
Take `C[C@@H]1O[C@@H](O[C@H]2[C@H](OC(=O)C34CCC(C)(C)CC3C3=CCC5C6(C)CC(O)C(O[C@@H]7O[C@H](CO)[C@@H](O)[C@H](O)[C@H]7O)C(C)(C(=O)O)C6CCC5(C)C3(CO)CC4)O[C@H](C)[C@H](O)[C@@H]2O)[C@H](O)[C@H](O)[C@H]1O[C@@H]1OC[C@@H](O)[C@H](O)[C@H]1O` (some centres not stated): the activity is -46% in [9], -3.41% in assay [11] and -2.81% in [12]. For the same compound, the activity change, negative = inhibition in assay [10] was -4.58% [at 19.1 µM]. The Potency entry in [1] and in assay [3] was “inactive” throughout. For the same compound, the outcome in assay [4] was “inactive [at 11.6 µM]”.
On to `Oc1cc(O)c2c(c1)OC(c1ccc(O)c(O)c1)C(O)C2` (configuration not stated), for which, in assay [7], the outcome is “inactive”.
For `CC1(C)CC[C@]2(C(=O)O[C@@H]3O[C@H](CO)[C@@H](O)[C@H](O)[C@H]3O)CC[C@]3(C)C(=CCC4[C@@]5(C)C[C@@H](O)[C@H](O)C(CO)(CO)C5CC[C@]43C)C2[C@@H]1O` (some centres not stated), the activity was -77.5% in [9], 0% in assay [11] and 4.05% in assay [12]. In [10], the activity change, negative = inhibition came out at 0% [at 19.1 µM]. Further, the Potency entry in assay [1] and in assay [4] was “inactive” each time.
In the case of `CC(C)(O)CNc1nc(Nc2ccnc(C(F)(F)F)c2)nc(-c2cccc(C(F)(F)F)n2)n1`, the outcome in assay [2] was “inactive”. The Potency entry in assay [1], in assay [3] and in [4] was “inactive” each time.
With `CC1=C(/C=C/C(C)=C/C=C/C(C)=C/CO)C(C)(C)CCC1`, the outcome in [5], in [13], in [7] and in assay [8] was “inactive” each time. Moreover, in assay [1], the Potency result was “inactive”. In assay [3], the Potency was 17.8 µM (active).
With `C[C@H]1[C@H](C)CC[C@]2(C(=O)O)CC[C@]3(C)C(=CC[C@@H]4[C@@]5(C)C[C@@H](O)[C@H](O)[C@@](C)(CO)[C@@H]5CC[C@]43C)[C@H]12`, the outcome in assay [5], in assay [13], in assay [6], in [7] and in [8] was “inactive” throughout. Also, the Potency entry in [1] and in assay [4] was “inactive” throughout.
On to `CCN(CC)Cc1cc(Nc2ccnc3cc(Cl)ccc23)ccc1O`, for which the outcome in assay [2] was “inactive”. Also, the Potency entry in assay [1] and in [3] was “inactive” each time.
As to `CN1Cc2c(N)cccc2C(c2ccccc2)C1` (configuration not stated), the outcome in assay [14] was “inactive”. In addition, the Potency result in [1] and in [3] was “inactive” in each case.
With `CC(=O)N(CC(C)C(=O)O)c1c(I)cc(I)c(N)c1I` (configuration not stated), the Potency result in [1] was “inactive”.
For `CC(=O)N(O)CCCCCN1C(=O)CCC1=O`, the Potency result in [1] is “inactive”.
Regarding `CC1=CC(=O)C2C(C)(C)CCCC2(C)C12CCC1(COC(=O)C1)O2` (configuration not stated), the activity in assay [9] was -85.5%; in assay [11], -1.78%; in assay [12], 3.04%. Besides, the activity change, negative = inhibition in assay [10] was 2.41%. Besides, the Potency entry in assay [1], in assay [3] and in assay [4] was “inactive” each time.
For `C/C=C(\C)C(=O)O[C@H]1[C@@H](O[C@]2(COC(=O)CC(C)C)O[C@H](COC(=O)C(C)C)[C@@H](OC(C)=O)[C@@H]2O)O[C@H](COC(C)=O)[C@@H](O)[C@@H]1O`, the activity is -75.6% in assay [9], 2.56% in assay [11] and -1.49% in [12]. In assay [10], the activity change, negative = inhibition worked out at 0% [at 19.1 µM]. For the same compound, the Potency entry in assay [1] is “inactive”. Also, the Potency in assay [4] was 4.46 µM (active).
Consider `COc1cc(N2CCC(O)CC2)ccc1Nc1cc(Nc2ccccc2S(=O)(=O)C(C)C)c2cc[nH]c2n1`, for which the activity is 2.25% in assay [9], -6.54% in assay [11] and 0.382% in assay [12]. In addition, the activity change, negative = inhibition in [10] was determined as 0%. Further, the Potency result in [1], in assay [3] and in assay [4] was “inactive” throughout.
`CC(CCC1C(C(=O)O)=CC(=O)CC1(C)C)O[C@@H]1O[C@H](CO)[C@@H](O)[C@H](O)[C@H]1O` (some centres not stated): the activity in assay [9] was -82.7%; in assay [11], -5.15%; in assay [12], -4.16%. Besides, in assay [10], the activity change, negative = inhibition was -6.33%. Also, the Potency entry in [1], in assay [3] and in assay [4] was “inactive” throughout.
